Experimental data taken from ChEMBL document CHEMBL4296182, “CO-ADD screening of NIH NCI Diversity Set V”.
For part of these data: Measured potencies and affinities stand elsewhere.

Experiments:
[1] = tested on: Staphylococcus aureus; experiment: Antibacterial activity against Staphylococcus aureus MRSA ATCC 43300 (CO-ADD:GP_020); MIC in CAMBH media using NBS plates, by Resazurin F(560/590); assay type: functional; settings: Concentration 20 uM, ASSAY_TEST Inhibition of Bacterial Growth, detection method Resazurin, Fluorescence (ex560/em590), MEDIA CAMHB, plate type 384well, CORNING #3640, time 18 hr
[2] = tested on: Acinetobacter baumannii; experiment: Antibacterial activity against Acinetobacter baumannii ATCC 19606 (CO-ADD:GN_034); MIC in CAMBH media using NBS plates, by Resazurin F(560/590); assay type: functional; settings: Concentration 20 uM, ASSAY_TEST Inhibition of Bacterial Growth, detection method Resazurin, Fluorescence (ex560/em590), MEDIA CAMHB, plate type 384well, CORNING #3640, time 18 hr
[3] = tested on: Escherichia coli; experiment: Antibacterial activity against Escherichia coli ATCC 25922 (CO-ADD:GN_001); MIC in CAMBH media using NBS plates, by Resazurin F(560/590); assay type: functional; settings: Concentration 20 uM, ASSAY_TEST Inhibition of Bacterial Growth, detection method Resazurin, Fluorescence (ex560/em590), MEDIA CAMHB, plate type 384well, CORNING #3640, time 18 hr
[4] = tested on: Klebsiella pneumoniae; settings: Concentration 20 uM; ASSAY_TEST Inhibition of Bacterial Growth; detection method Absorption (OD600); MEDIA CAMHB; plate type 384well; NBS; CORNING #3640; time 18 hr
[5] = tested on: Candida albicans; settings: 20 µM
[6] = tested on: Cryptococcus neoformans; settings: Concentration 20 uM; ASSAY_TEST Inhibition of Fungal Growth; detection method Resazurin; Absorption (OD600-OD570); plate type 384well; NBS; CORNING #3640

SMILES	Inhibition [1]	Inhibition [2]	Inhibition [3]	Inhibition [4]	Inhibition [5]	Inhibition [6]
COc1ccccc1N1C(=O)CC(Sc2ccccc2N)C1=O (stereo not given)	13.62%	1.84%	10.06%	1.73%	0.29%	-6.31%
c1ccc(Sc2ncccn2)nc1	20.57%	-8.37%	7.64%	5.74%	3.74%	-10.47%
O=[N+]([O-])/C=C/c1cc2ccccc2[nH]1	0.82%	-9.9%	9.79%	7.79%	46.8%	-1.09%
CN1CCN(C(=O)/C=C/c2ccc([N+](=O)[O-])o2)CC1	14.1%	5.92%	-7.59%	6.31%	3.54%	10.04%
CCN1CCC(Nc2ccnc3cc(Cl)ccc23)CC1	11.96%	-0.07%	-4.98%	16.53%	2.51%	-6.53%
Cc1oc2c(c(C)nn2-c2ccccc2)c(=O)c1Cl	-0.13%	-6.85%	7.16%	9.65%	14.3%	35.87%
Nc1ccc(N/C(S)=N/c2ccccc2)cc1	15.05%	4.29%	7.29%	5.43%	1.8%	-4.63%
O=C(NCc1ccco1)Nc1cccc([N+](=O)[O-])c1	14.39%	8.34%	-1.12%	10.94%	3.5%	-10.49%
COc1ccc(C2=NC(=O)NC2c2ccc(OC)cc2)cc1 (stereo not given)	6.62%	10.45%	-0.66%	17.66%	6.15%	-4.19%
CCNc1nn2ccccc2c1/C=C(/C#N)C(=O)OCC	10.32%	-16.65%	7.73%	11.76%	8.75%	-8.42%
CSc1nc(N)c(C(=O)NC2CCCCC2)s1	30.14%	-5.51%	5.05%	13.28%	8.55%	-3.08%
CCC(C)c1c(N)n(S(=O)(=O)c2ccc(C)cc2)oc1=O (stereo not given)	12.19%	-9.07%	9%	8.85%	1.8%	-2.18%
c1ccc(-c2ccc3c(c2)NC(C2Nc4cc(-c5ccccc5)ccc4O2)O3)cc1 (stereo not given)	3.85%	1.02%	2.77%	24.34%	-1.54%	-14.91%
O=C(COc1ccc([N+](=O)[O-])cc1Cl)N1CCOCC1	2.54%	4.52%	6.72%	6.01%	-1.21%	-16.6%
CNC(=O)c1nn(C)c(=O)[nH]c1=O	3.46%	-10.49%	19.05%	15.09%	4.6%	-7.3%
CCCCCc1cccnc1	1.69%	-4.62%	11.47%	10.71%	2.3%	-0.18%
CCN(CC)CCNc1c(C)nc(C#N)c(N)[n+]1[O-]	6.23%	-9.24%	11.24%	8.95%	2.9%	-16.29%
CCCCSc1cc(C)nc(N)n1	19.18%	-7.66%	11.54%	4.75%	1.09%	-5.9%
Cc1nc2c(O)cccc2cc1CO	12.47%	-18.52%	6.1%	7.86%	-0.94%	-5.84%
O=C1CCC(NC(=O)c2ccccc2)C(=O)N1 (stereo not given)	13.55%	6.82%	7.42%	5.68%	1.37%	-6.13%
O=S(=O)(c1ccc2c(c1)CCCN2)N1CCC[C@H]2CCCC[C@@H]21	4.63%	-20.33%	3.15%	6.75%	8.6%	-4.42%
O=[N+]([O-])c1ccccc1CSc1nc(O)c2nc[nH]c2n1	26.98%	9.09%	5.06%	15.06%	1%	-13.62%
CCOC(=O)CCCN(c1[nH]c(C)c(C)c1C#N)S(=O)(=O)c1ccc(C)cc1	20.71%	-4.29%	15.68%	14.1%	-2.66%	-4.37%
Nc1ccc(Nc2ccccc2)c(S(=O)(=O)O)c1	8.54%	9.36%	-14.68%	15.42%	18.9%	17.91%
O=C(Nc1ccc(Cl)c(Cl)c1)c1ccc(Cl)c(Cl)c1	18.37%	5.32%	2.55%	6.19%	-2.44%	-2.12%
